# Activity calls are given as the source filed them. The rule behind the calls is not given here.
# Target: Pantothenate synthetase (Mycobacterium tuberculosis (strain ATCC 25618 / H37Rv)) (UniProt P9WIL5)
# Test: Coupled enzyme confirmation of inhibitors against recombinant Mtb PanC (AID 375);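 note: 0% = full reaction with vehicle and 100% = no enzyme background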
# Details: coupled enzyme assay; at 10 µM, stronger effect = higher value
# Chain of Pantothenate synthetase (Mycobacterium tuberculosis (strain ATCC 25618 / H37Rv)) (P9WIL5 whole entry, looked up): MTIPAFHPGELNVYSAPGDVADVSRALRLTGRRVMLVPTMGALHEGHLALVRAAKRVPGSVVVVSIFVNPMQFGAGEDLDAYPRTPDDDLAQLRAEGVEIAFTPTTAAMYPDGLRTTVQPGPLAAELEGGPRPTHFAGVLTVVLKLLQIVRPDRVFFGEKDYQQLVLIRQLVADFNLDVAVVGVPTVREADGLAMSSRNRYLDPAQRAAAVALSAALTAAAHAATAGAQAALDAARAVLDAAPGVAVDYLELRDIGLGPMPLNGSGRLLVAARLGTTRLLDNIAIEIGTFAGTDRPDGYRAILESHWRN
row,SMILES,inhibition
1,COc1ccc(-c2noc(C3CCCN(C(=O)CCc4ccccc4)C3)n2)cc1 (configuration not stated),0% (inactive)
2,COc1ccc(-c2cc3c(=O)n(CC(=O)NC4CCN(Cc5ccccc5)CC4)ncn3n2)cc1,1% (inactive)
3,S=C(NCC1CCCO1)n1nnc2ccccc21 (configuration not stated),6% (inactive)
4,CC1(C)CC(=O)C=C(Nc2ccc(OCC(F)(F)C(F)F)cc2)C1,5% (inactive)
5,Cc1cc(C(=O)CSCc2nnc3n(CCC(C)C)c(=O)c4ccccc4n23)c(C)n1C,8% (inactive)
6,Nc1c(C(=O)NCCN2CCOCC2)c2nc3ccccc3nc2n1-c1ccc2c(c1)OCO2,1% (inactive)
7,Cc1ccc(NC(=O)N2CCC(c3nc4c(nnn4Cc4cccc(Cl)c4)c(=O)[nH]3)CC2)cc1,0% (inactive)
8,O=C(Nc1ccon1)c1cccc(S(=O)(=O)N2CCCC2)c1,2% (inactive)
9,COc1ccc2c(c1)CCc1c(C(=O)N3CC4(C)CC3CC(C)(C)C4)noc1-2 (configuration not stated),0% (inactive)
10,CC(=O)N1CCc2cc(S(=O)(=O)NCCC(=O)NC3CCCc4ccccc43)ccc21 (configuration not stated),0% (inactive)
11,COc1ccc2c(c1)CCc1c(C(=O)NCc3cccnc3)noc1-2,0% (inactive)
12,Cc1ccc2[nH]c3c(c2c1)CN(C(=O)CN1CCN(c2cccc(C)c2C)CC1)CC3,0% (inactive)
13,C=CCOc1ccc(/C=N/n2cncn2)cc1OC,0% (inactive)
14,CCN1CCN(C(=O)C2CC(c3ccc(F)cc3)=NO2)CC1 (configuration not stated),0% (inactive)
15,CCSc1nnc(NC(=O)CCNS(=O)(=O)c2cc(Br)cnc2N)s1,3% (inactive)
16,O=C(CN(Cc1ccco1)C(=O)CNS(=O)(=O)c1ccc(Cl)cc1)NCc1ccc(F)cc1,3% (inactive)
17,O=c1cc(-c2ccco2)oc2ccc(Cl)cc12,1% (inactive)
18,O=C1CC(Cc2ccccc2)C(=O)N1CCc1ccc2c(c1)OCO2 (configuration not stated),3% (inactive)
19,Cc1sc2ncnc(OCC(=O)N3CCN(S(=O)(=O)c4ccccc4)CC3)c2c1C,0% (inactive)
20,CCc1ccc(NC(=O)c2cccnc2)cc1,16% (inactive)
21,CCOC(=O)c1[nH]c(C)c(C(=O)N(C)C)c1C,0% (inactive)
22,Cc1cc2oc(=O)cc(CN3CCN(Cc4ccc5c(c4)OCO5)CC3)c2cc1C,0% (inactive)

# — PubChem BioAssay
